# Measured values: PubChem BioAssay
# Active and inactive are the calls of the source.
# Experiments:
# [1] = test system: PRMT1 (protein arginine N-methyltransferase 1); test: PRMT1 binders on small-molecule microarrays, primary screen, biochemical, small-molecule microarray, 635 nm fluorescence (AID 1088); settings: small-molecule microarray binding, higher = more signal;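 note: binding of Prmt1 protein to compounds spotted on small-molecule microarray slides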
# [2] = yeast growth modulation, basal conditions, primary screen, YJM789 clinical isolate, OD600, 24 h (AID 1089);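 note: growth of clinical yeast isolate S. cerevisiae YJM 789 seeded 1000 cells per well; test concentration not given here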; settings: S. cerevisiae YJM789 growth, higher = more signal, called active from +8 up or from −8 down
# [3] = fission yeast growth modulation, primary screen, strain 972, OD600, 24 h, no modulator (AID 1090);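 note: basal condition with compound alone and no growth modifier present; test concentration not given here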; settings: S. pombe 972 growth, higher = more signal, called active from +8 up or from −8 down
# [4] = S. cerevisiae growth modulation with rapamycin, primary screen, strain BY4716, OD600, 96 h (AID 1091); settings: higher = more signal, called active from +8 up or from −8 down; note: test concentration not given here
# [5] = target: Torsin-1A-interacting protein 2 (Homo sapiens) (UniProt Q8NFQ8); test: LULL1 binders on small-molecule microarray, primary screen, cell lysate, human LULL1 lysate, 635/667 nm fluorescence (AID 1092); settings: hLULL1 lysate binding, 635 nm fluorescence, higher = more signal;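 note: probe is lysate of COS7 cells overexpressing human LULL1; score merges per-feature 667 nm fluorescence with signal-to-noise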
# [6] = E. coli growth modulation, two-sided OD650, primary screen, E. coli filamentation project, strain DRC41, 24 h (AID 1093); settings: OD650, 24 h, higher = more signal, called active from +8 up or from −8 down;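 note: MC1000 strain lacking acrAB efflux and sulA so SOS filamentation is blocked; test concentration not given here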
# [7] = small-molecule microarray binders of probe aLefty2, primary screen, biochemical, biotinylated probe, 635/667 nm fluorescence (AID 1094); settings: higher = more signal;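 note: score merges spot fluorescence near 667 nm with spot signal-to-noise ratio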
# [8] = test system: Noggin (protein binding on small-molecule microarray); test: Noggin binders on small-molecule microarray, primary screen, biochemical, 635/667 nm fluorescence (AID 1095); settings: 635 nm fluorescence, higher = more signal;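 note: score merges 667 nm feature fluorescence with signal to noise over triplicate slides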
# [9] = target: Neurogenic locus notch homolog protein 3 (Homo sapiens) (UniProt Q9UM47); test: NOTCH3 binders on small-molecule microarray, primary screen, biochemical, 635/667 nm fluorescence (AID 1096); settings: NOTCH3 binding, 635 nm fluorescence, higher = more signal
# [10] = small-molecule microarray binders of probe aEGFR, primary screen, biochemical, biotinylated probe, 635/667 nm fluorescence (AID 1097); settings: higher = more signal;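 note: probe is a biotinylated anti-EGFR antibody binding compounds printed on slides; score combines fluorescence near 667 nm and signal to noise of each spot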
# [11] = test system: Plasmodium falciparum Sir2 (PF13_0152, Sir2A); test: pfSir2 binders on small-molecule microarrays, primary screen, biochemical, small-molecule microarray, 635 nm fluorescence (AID 1098); settings: small-molecule microarray binding, fluorescence 635 nm; higher = more signal;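 note: score merges spot fluorescence intensity with its signal-to-noise ratio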
# [12] = small-molecule microarray binders of probe aDKK1, primary screen, biochemical, biotinylated probe, 635/667 nm fluorescence (AID 1099); settings: higher = more signal;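 note: score merges 667nm spot fluorescence with signal to noise across triplicate slides; reference of the scale not given here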
# [13] = small-molecule microarray binders of probe aCHRDL2, primary screen, biochemical, biotinylated probe, 635/667 nm fluorescence (AID 1100); settings: higher = more signal
# [14] = splicing luciferase reporter signal modulators, primary screen, spliceosome inhibition project, cell-based, HEK293, splice +/- reporter (AID 1101); settings: luminescence, 24 h, higher = more signal, called active from +8 up or from −8 down;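 note: HEK293 cells carrying a splicing-competent luciferase reporter gene; test concentration not given here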
# [15] = target: Fibroblast growth factor 10 (Homo sapiens) (UniProt O15520); test: FGF10 binders on small-molecule microarrays, primary screen, biochemical, small-molecule microarray, 635 nm fluorescence (AID 1102); settings: FGF10 binding, fluorescence 635 nm, higher = more signal
# [16] = test system: glycogen synthase kinase-3 (GSK3A per assay name; protocol says GSK3B); test: GSK3 binders on small-molecule microarrays, primary screen, biochemical, small-molecule microarray, 635 nm fluorescence, GSK3A (AID 1103); settings: small-molecule microarray binding, fluorescence 635 nm; higher = more signal; note: the record names both GSK3A and GSK3B
# [17] = target: Epidermal growth factor receptor (Homo sapiens) (UniProt P00533); test: EGFR binders on small-molecule microarrays, primary screen, biochemical, small-molecule microarray, 635 nm fluorescence (AID 1104); settings: EGFR binding, higher = more signal;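 note: score merges 667 nm emission intensity with spot signal to noise over triplicate slides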
# [18] = target: Follistatin-related protein 3 (Homo sapiens) (UniProt O95633); test: FSTL3 binders on small-molecule microarrays, primary screen, biochemical, small-molecule microarray, 635 nm fluorescence (AID 1105); settings: FSTL3 binding, higher = more signal;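 note: score merges emission near 667 nm and signal to noise per printed spot across three slides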
# [19] = target: Dickkopf-related protein 1 (Homo sapiens) (UniProt O94907); test: DKK1 binders on small-molecule microarrays, primary screen, biochemical, small-molecule microarray, 635 nm fluorescence scan (AID 1106); settings: DKK1 binding, higher = more signal;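 note: score merges emission near 667 nm with signal to noise over three replicate slides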
# [20] = test system: Inhibin beta A chain (activin A); test: INHBA (activin A) binders on microarrays, primary screen, biochemical, small-molecule microarray, 635 nm fluorescence scan (AID 1107); settings: small-molecule microarray binding, higher = more signal;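 note: mouse activin A protein probed at 4.33 µg/mL on printed slides; score merges bound-protein fluorescence near 667 nm with spot signal-to-noise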
# Neurogenic locus notch homolog protein 3 (Homo sapiens), sequence (Q9UM47 whole entry, looked up): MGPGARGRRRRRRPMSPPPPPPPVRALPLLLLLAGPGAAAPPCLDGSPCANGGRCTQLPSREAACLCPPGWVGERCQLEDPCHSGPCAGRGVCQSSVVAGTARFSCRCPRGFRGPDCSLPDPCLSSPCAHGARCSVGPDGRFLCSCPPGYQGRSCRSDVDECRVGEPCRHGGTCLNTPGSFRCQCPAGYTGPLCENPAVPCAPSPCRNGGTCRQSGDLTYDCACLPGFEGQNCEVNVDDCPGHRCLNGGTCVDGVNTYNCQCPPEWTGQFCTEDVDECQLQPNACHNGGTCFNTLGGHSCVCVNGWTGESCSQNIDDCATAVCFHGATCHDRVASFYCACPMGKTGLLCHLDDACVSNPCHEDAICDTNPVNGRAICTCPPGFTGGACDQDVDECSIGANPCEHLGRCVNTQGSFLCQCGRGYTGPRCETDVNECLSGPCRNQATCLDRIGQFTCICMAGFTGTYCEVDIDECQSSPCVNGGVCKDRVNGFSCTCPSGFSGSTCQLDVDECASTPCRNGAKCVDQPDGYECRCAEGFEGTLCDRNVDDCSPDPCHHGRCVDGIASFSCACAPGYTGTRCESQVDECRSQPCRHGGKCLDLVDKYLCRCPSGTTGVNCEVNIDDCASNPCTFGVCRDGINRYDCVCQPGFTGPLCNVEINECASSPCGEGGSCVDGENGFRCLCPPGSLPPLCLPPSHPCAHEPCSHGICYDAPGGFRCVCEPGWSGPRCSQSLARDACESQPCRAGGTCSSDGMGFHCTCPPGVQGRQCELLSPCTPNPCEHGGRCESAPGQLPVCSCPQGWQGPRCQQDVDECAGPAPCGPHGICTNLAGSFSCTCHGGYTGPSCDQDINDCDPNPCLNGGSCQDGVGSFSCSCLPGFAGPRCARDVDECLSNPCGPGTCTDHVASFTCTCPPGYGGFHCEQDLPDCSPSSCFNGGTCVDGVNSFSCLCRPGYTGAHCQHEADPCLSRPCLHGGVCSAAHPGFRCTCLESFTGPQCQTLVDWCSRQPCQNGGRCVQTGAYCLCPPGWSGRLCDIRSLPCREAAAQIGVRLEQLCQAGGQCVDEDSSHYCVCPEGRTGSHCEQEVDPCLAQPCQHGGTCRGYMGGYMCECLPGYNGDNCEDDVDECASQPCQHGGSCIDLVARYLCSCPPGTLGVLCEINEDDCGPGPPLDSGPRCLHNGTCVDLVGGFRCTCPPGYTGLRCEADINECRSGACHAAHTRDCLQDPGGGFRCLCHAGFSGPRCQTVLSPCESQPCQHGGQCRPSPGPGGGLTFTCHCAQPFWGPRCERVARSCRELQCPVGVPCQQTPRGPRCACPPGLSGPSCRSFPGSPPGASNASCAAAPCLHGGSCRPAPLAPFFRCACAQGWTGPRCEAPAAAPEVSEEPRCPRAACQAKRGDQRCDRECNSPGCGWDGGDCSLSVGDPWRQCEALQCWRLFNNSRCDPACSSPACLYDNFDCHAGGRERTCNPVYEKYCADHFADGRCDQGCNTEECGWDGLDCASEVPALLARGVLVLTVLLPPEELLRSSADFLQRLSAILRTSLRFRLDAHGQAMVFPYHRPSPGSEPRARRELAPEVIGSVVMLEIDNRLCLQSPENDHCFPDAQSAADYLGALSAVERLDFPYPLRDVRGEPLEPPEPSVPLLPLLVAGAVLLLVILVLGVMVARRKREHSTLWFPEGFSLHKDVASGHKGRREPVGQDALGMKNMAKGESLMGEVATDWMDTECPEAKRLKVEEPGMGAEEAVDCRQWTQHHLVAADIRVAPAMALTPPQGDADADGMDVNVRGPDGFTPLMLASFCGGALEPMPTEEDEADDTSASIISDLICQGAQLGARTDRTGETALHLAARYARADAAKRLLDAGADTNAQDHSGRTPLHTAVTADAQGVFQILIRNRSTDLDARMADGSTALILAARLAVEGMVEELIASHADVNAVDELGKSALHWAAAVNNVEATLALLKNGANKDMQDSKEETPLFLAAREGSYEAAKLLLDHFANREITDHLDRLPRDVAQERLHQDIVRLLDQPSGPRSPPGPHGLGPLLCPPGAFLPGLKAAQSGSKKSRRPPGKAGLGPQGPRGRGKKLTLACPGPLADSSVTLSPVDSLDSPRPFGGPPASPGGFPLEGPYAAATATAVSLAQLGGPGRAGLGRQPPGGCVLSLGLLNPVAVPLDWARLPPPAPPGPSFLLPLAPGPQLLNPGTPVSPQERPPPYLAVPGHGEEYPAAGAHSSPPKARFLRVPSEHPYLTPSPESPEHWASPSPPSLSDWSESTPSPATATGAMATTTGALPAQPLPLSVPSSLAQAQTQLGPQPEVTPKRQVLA
# Torsin-1A-interacting protein 2 (Homo sapiens), sequence (Q8NFQ8 whole entry, looked up): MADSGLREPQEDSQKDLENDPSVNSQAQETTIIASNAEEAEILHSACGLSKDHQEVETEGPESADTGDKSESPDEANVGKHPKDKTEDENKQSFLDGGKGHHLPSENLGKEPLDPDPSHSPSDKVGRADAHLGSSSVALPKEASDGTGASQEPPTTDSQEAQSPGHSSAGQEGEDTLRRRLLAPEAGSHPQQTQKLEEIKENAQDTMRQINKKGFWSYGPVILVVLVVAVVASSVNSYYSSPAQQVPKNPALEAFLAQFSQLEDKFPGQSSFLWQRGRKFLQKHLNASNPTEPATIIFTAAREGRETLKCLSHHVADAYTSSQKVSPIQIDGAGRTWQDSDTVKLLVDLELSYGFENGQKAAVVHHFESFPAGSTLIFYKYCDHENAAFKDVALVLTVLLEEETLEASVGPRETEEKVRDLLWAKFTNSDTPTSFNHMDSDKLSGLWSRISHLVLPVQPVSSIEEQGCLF
# Follistatin-related protein 3 (Homo sapiens), sequence (O95633 whole entry, looked up): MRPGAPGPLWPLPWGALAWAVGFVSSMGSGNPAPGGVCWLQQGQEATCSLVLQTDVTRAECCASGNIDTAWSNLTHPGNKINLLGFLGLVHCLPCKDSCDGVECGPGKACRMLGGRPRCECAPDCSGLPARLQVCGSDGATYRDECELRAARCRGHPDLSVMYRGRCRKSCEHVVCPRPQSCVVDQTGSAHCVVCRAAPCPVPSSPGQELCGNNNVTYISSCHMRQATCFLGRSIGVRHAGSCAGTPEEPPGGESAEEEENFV
# Fibroblast growth factor 10 (Homo sapiens), sequence (O15520 whole entry, looked up): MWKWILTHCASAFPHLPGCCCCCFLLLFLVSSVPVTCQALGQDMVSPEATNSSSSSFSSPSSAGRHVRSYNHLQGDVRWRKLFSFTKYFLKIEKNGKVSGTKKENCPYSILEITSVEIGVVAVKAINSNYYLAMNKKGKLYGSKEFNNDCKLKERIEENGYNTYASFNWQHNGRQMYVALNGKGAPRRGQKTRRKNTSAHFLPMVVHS
# Dickkopf-related protein 1 (Homo sapiens), sequence (O94907 whole entry, looked up): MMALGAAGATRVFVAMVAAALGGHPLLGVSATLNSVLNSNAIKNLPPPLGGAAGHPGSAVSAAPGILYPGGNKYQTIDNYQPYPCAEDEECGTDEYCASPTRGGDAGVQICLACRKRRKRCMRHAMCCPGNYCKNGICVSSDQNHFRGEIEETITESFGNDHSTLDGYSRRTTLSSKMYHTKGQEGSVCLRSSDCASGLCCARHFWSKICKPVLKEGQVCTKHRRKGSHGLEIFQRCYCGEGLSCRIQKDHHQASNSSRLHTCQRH
# Epidermal growth factor receptor (Homo sapiens), sequence (P00533 whole entry, looked up): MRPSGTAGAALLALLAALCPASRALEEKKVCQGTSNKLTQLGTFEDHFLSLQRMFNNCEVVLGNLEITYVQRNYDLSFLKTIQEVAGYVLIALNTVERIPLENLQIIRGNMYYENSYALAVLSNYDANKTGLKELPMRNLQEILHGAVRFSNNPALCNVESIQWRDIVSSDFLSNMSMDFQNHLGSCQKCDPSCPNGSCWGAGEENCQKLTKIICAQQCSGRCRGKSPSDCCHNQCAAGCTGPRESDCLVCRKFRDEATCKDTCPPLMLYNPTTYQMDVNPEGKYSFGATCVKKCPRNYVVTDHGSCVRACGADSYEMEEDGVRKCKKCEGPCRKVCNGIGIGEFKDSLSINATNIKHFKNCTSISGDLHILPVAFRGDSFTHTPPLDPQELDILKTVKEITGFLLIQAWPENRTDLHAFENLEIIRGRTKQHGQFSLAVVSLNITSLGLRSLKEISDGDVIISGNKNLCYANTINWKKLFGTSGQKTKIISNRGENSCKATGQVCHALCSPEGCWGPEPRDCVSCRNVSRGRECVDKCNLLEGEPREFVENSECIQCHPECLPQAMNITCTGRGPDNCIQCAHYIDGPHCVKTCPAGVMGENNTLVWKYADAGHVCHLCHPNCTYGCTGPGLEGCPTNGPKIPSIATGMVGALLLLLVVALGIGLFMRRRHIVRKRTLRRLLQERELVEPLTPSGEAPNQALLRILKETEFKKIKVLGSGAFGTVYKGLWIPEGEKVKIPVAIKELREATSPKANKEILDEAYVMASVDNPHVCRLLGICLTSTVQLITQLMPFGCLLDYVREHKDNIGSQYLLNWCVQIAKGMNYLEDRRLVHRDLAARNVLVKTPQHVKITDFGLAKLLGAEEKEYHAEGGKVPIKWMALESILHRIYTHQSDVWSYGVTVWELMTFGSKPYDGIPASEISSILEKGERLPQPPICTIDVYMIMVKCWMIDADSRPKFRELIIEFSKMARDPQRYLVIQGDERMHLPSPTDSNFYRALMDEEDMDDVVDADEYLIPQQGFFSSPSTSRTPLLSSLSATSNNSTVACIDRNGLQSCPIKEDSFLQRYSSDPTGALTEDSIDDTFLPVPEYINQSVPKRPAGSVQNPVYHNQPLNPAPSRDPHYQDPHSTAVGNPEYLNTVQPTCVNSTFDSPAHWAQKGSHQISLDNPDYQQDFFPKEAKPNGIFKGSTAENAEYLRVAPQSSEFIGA
SMILES,composite z-score [1],z-score [2],z-score [3],z-score [4],composite z-score [5],z-score [6],composite z-score [7],composite z-score [8],composite z-score [9],composite z-score [10],composite z-score [11],composite z-score [12],composite z-score [13],z-score [14],composite z-score [15],composite z-score [16],composite z-score [17],composite z-score [18],composite z-score [19],composite z-score [20]
CC(C)[Si](C#CCCCC#N)(O[C@H](c1ccccc1)c1cn(Cc2ccccc2)nn1)C(C)C,1.36,-1.45 (inactive),-2.74 (inactive),-2.8 (inactive),0.573,1.84 (inactive),-0.119,0.509,1.09,-0.0681,0.562,-0.17,-0.65,-1.08 (inactive),1.01,1.15,0.494,1.21,0.869,0.105
NCCCCCNC(=O)[C@@H]1C[C@@H]2C(=O)N[C@@H](CCCCN)C(=O)N2[C@@H]1c1ccc(O)cc1,1.53,1.83 (inactive),1.91 (inactive),3.76 (inactive),3.2,-0.0616 (inactive),0.303,1.67,0.881,0.345,1.57,0.899,0.713,0.498 (inactive),1.41,1.34,1.13,1.43,1.81,1.32
COC(=O)[C@]1(CCS(=O)(=O)c2ccccc2)N=C(c2ccc(OCCCO)cc2)O[C@@H]1c1ccccc1N=[N+]=[N-],1.54,0.764 (inactive),-2.44 (inactive),35.7 (active),3.23,-1.29 (inactive),0.346,1.22,1.04,0.6,1.62,0.99,1.12,-0.571 (inactive),1.3,1.3,0.416,1.2,0.666,0.199
COc1cc(NN2C(C(O)c3cc(OC)c(OC)c(OC)c3)C=CC3C(=O)N(C)C(=O)C32)cc(OC)c1OC (stereo not given),0.986,-0.871 (inactive),-0.724 (inactive),-0.0522 (inactive),3.37,-0.678 (inactive),0.16,-0.112,1.06,0.08,1.03,0.171,0.318,0.255 (inactive),0.691,0.984,0.347,0.34,-0.289,0.93
CCCCC(CC)C(O)C1C=CC2C(=O)N(c3ccccc3)C(=O)C2N1Nc1ccccc1F (stereo not given),1.53,-0.802 (inactive),1.53 (inactive),0.314 (inactive),2.64,0.379 (inactive),0.222,0.0782,0.822,-0.162,1.02,0.36,0.852,-0.561 (inactive),0.944,1.23,-0.187,0.517,-0.505,0.744
O=C(Cc1ccccc1)[C@H]1C2C=CCCC(c3ccccc3)=C2CN1Cc1ccccc1 (stereo not given in full),0.044,-0.213 (inactive),-1.29 (inactive),-0.481 (inactive),-0.862,2.42 (inactive),-0.207,-0.0884,-0.433,-0.0828,-0.313,-0.138,-0.191,-0.445 (inactive),-0.0435,-0.117,-0.097,-0.137,0.191,0.707
COc1ccc([Si](C)(C)[C@@H]2[C@@H](CCO)O[C@]3(C(=O)N(Cc4ccccc4)c4ccc(NC(=O)[C@H](C)O)cc43)[C@H]2C)cc1,1.54,2.85 (inactive),0.386 (inactive),7.41 (inactive),2,0.655 (inactive),-0.0766,1.25,1.05,-0.067,0.728,-0.106,-0.147,-1.75 (inactive),0.867,1.29,0.778,1.14,0.43,-0.159
CCCCCN1CC=CC23O[C@@H]4C=CCCOC(=O)C4[C@H]2C(=O)N(CCCCCCO)[C@@H]3C1=O (stereo not given in full),0.812,-0.0966 (inactive),-0.0045 (inactive),-0.0168 (inactive),3.49,0.313 (inactive),-0.423,-0.362,-0.135,-0.282,0.788,-0.467,-0.272,2.61 (inactive),0.0027,-0.284,-0.547,-1.01,-0.69,-0.206
O=c1cccc(-c2ccc([N+](=O)[O-])cc2)o1,1.03,-0.778 (inactive),1.25 (inactive),-0.495 (inactive),0.706,0.188 (inactive),-0.139,1.17,0.375,-0.0644,-0.632,-0.0855,-0.512,-1.49 (inactive),0.274,0.959,0.574,0.534,0.0662,1.22
COc1ccc(C#Cc2ccc3c(c2)[C@]2(C(=O)N3)[C@H](c3ccc(O)cc3)N3[C@H](c4ccccc4)[C@H](c4ccccc4)OC(=O)[C@H]3[C@@H]2C(=O)Nc2nc3ccccc3s2)cc1,1.55,1.51 (inactive),-0.924 (inactive),-0.221 (inactive),3.07,1.92 (inactive),0.334,0.46,1.05,0.484,1.48,0.223,0.342,-0.793 (inactive),1.28,1.31,0.45,1.2,0.775,-0.604
